This is an account of results in PMC4552634, “A New Set of Chemical Starting Points with Plasmodium falciparum Transmission-Blocking Potential for Antimalarial Drug Discovery” (PLoS ONE, 2015).

In all, about 13,000 compounds went through this assay and about 3,200 (25%) showed an effect of 50% or more. The list shows a part of the results.

The subject of this test is P. falciparum stage V gametocytes. Also noted: BacTiter-Glo ATP luminescence viability of purified stage V gametocytes in 384-well plates, per cent inhibition versus DMSO. The settings on record: 48 h, 5 µM; inhibitor.
Turning to `Cc1cc([N+](=O)[O-])ccc1N1CCN(CCCCNC(=O)c2ccc(NC(=O)c3ccc(Cl)cc3)cc2)CC1` [TCMDC-138261], the “% Inhibition” value is listed as 16.06%.

As for `Cc1nnsc1C(=O)Nc1cccc(-c2ccc(-c3nc4ccc(F)cc4[nH]3)cc2)c1` [TCMDC-137082], the “% Inhibition” value is recorded as 79.62%. Turning to `CCOC(=O)COc1cccc(CNc2ccc3nc(N)nc(N)c3c2)c1` [TCMDC-137822], the “% Inhibition” value is 100.9%. On to `C#CCN(Cc1cc2c(=O)[nH]c(N)nc2cc1C)c1ccc(C(=O)N[C@@H](CCC(=O)O)C(=O)O)cc1` [TCMDC-132041], for which the “% Inhibition” value is given as 1.845%. `Cc1cc(N(C)C2CCN(C)C2)nc(Nc2ccccc2Cl)n1` (stereo not drawn) [TCMDC-137007]: the “% Inhibition” value is recorded as 12.36%. To `CC[C@H](C)CNC(=O)c1ccnc(-c2ccc(CN3CCC(N4CCCC4)CC3)cc2)c1` [TCMDC-134250] belongs 36.18%; to `Cc1[nH]c(C)c([N+](=O)[O-])c(=O)c1-c1ccc(Oc2ccccc2)cc1` [TCMDC-135779], 22.46%; to `CN1C(=CC(=O)NC(=O)c2ccccc2)C(C)(C)c2ccccc21` [TCMDC-136649], 14.63%.

Regarding `FC(F)(F)c1ccccc1OCc1cc(-c2ccncc2)c(COc2ccccc2C(F)(F)F)cc1C1=CCNCC1` [TCMDC-134498], the “% Inhibition” value is 112.2%. With `CCc1cc(NC2CCN(C)CC2)nc(Nc2ccc(C)cc2)n1` [TCMDC-133996], the “% Inhibition” value turned out to be 57.8%. Take `COc1ccc2nccc([C@@H](O)CN3CCC(NC(=O)/C=C/c4ccc(Cl)c(C(F)(F)F)c4)CC3)c2c1` [TCMDC-141110]: the “% Inhibition” value is reported as -13.82%. As to `Cc1ccccc1C(O)CNc1ccnc(Nc2cccc(C#N)c2)n1` (stereo not drawn) [TCMDC-136566], the “% Inhibition” value is reported as 9.635%. In the case of `CC(C)NC(=O)Cn1cc(C2CCN(CC3CCN(C(=O)/C=C/c4ccc(Cl)c(Cl)c4)CC3)CC2)c2ccccc21` [TCMDC-134172], the “% Inhibition” value is -9.49%. As for `O=[N+]([O-])c1ccc(Oc2c(Cl)cc(S(=O)(=O)N3CCC(CN4CCC(c5c[nH]c6ccccc56)CC4)CC3)cc2Cl)c(Cl)c1` [TCMDC-140169], the “% Inhibition” value is on record as -22.29%. With `Cc1noc(-c2cccs2)c1C(=O)NCCc1cccc(Cl)c1` [TCMDC-124801], the “% Inhibition” value stood at 0.8455%.

Consider `O=c1cc(NCCCNC2CCc3c(Cl)cc(Cl)cc32)[nH]c2ccccc12` (stereo not drawn) [TCMDC-139485], for which the “% Inhibition” value is 17.36%.

In the case of `O=C(O)C(F)(F)F.OC1CCCN(Cc2ccc(-c3ccc(-c4nc5ccccc5[nH]4)cc3)cc2)C1` (stereo not drawn) [TCMDC-133829], the “% Inhibition” value came to -32.2%. For `NC(=O)c1ccsc1NC(=O)CNC(c1ccc(F)cc1)c1cccs1` (stereo not drawn) [TCMDC-125036], the “% Inhibition” value turned out to be 5.053%. Take `Cc1[nH]c2cc(Cl)ccc2c1C1=CCN(CCCCC2(C)C(=O)Nc3ccccc32)CC1` (stereo not drawn) [TCMDC-140945]: the “% Inhibition” value is reported as -53%. In the case of `O=C(Nc1cc(Oc2ccc(O)cc2)cc([N+](=O)[O-])c1)c1cc(-c2ccc(F)cc2)no1` [TCMDC-125444] it was -44.25%. To `CCN(CC)CCN(Cc1ccc(-c2ccc(C(F)(F)F)cc2)cc1)C(=O)Cn1c(CCc2c(F)cc(F)cc2F)nc(=O)c2ccccc21` [TCMDC-140967] belongs 61.03%; to `COc1ccc(CCC(C)(C)NCC(O)c2cccc(C(F)(F)F)c2)cc1` (stereo not drawn) [TCMDC-131504], -35.85%.

Regarding `N#Cc1c(N)nc(SCC(=O)Nc2cc(C(F)(F)F)ccc2Cl)c(C#N)c1-c1cccs1` [TCMDC-123750], the “% Inhibition” value is reported as -5.622%. In the case of `O=C(Nc1ccc(Br)cc1)Nc1ccc(Cn2ncc(N3CCCNCC3)c(Cl)c2=O)cc1` [TCMDC-133329] it was -9.301%; in that of `O=C(O)C(F)(F)F.c1cncc(CCNCc2ccc(-c3ccc(-c4nc5ccccc5[nH]4)s3)cc2)c1` [TCMDC-132876], -17.55%. In the case of `CN(C)c1ccc(C(c2ccc(N(C)C)cc2)c2cc([N+](=O)[O-])ccc2Cl)cc1` [TCMDC-124088] it was -4.747%; in that of `Cc1cccc(-c2nc(Nc3ccncc3)c3ccc([N+](=O)[O-])cc3n2)n1` [TCMDC-134702], 85.91%; in that of `CN(CCCc1c[nH]c2ccccc12)CCC1CCC(NC(=O)/C=C/c2ccc(Cl)c(Cl)c2)CC1` (stereo not drawn) [TCMDC-139449], -10.77%. To `CCCC1(NC[C@@H](O)[C@H](Cc2ccccc2)NC(=O)c2cc(NCC)cc(N3CCCCS3(=O)=O)c2)CCCCC1` [TCMDC-135262] belongs 28.65%; to `NC(=O)c1cccc(C(=O)Nc2cccc(-c3ccc(-c4nc5ccc(C(F)(F)F)cc5[nH]4)cc3)c2)c1` [TCMDC-132202], -50.53%; to `O=C(Nc1ccccc1)N1CCC(CN2CCOC(c3ccccc3)(c3ccccc3)C2)CC1` [TCMDC-136344], 40.09%.

For `COc1ccc2ncc(F)c(CCN3CCC(NCc4cnc5c(c4)NC(=O)CS5)CC3)c2c1` [TCMDC-134490], the “% Inhibition” value is recorded as 87.27%. In the case of `Cc1c(Cc2ccccc2Br)cnc2nc(N)nc(N)c12` [TCMDC-137244], the “% Inhibition” value was -16.64%. In the case of `CCOc1ccc(N(CC)S(=O)(=O)c2cc(Br)cc3c2N(C(=O)C2CC2)CC3)cc1` [TCMDC-125469] it was 14.82%; in that of `COC(=O)c1ccc(CC(C)NCC(O)c2cccc(C(F)(F)F)c2)c(Cl)c1` (stereo not drawn) [TCMDC-131468], 4.686%. To `O=C(c1ccc(Cl)cc1)C1CCCN(C2CCN(CCc3ccccc3)CC2)C1` (stereo not drawn) [TCMDC-124655] belongs -36.02%. As to `Cn1cccc1C(=O)C(=O)Nc1ccc(-c2ccc(-c3nc4ccc(F)cc4[nH]3)cc2)cc1` [TCMDC-136780], the “% Inhibition” value is given as -3.552%.

In the case of `CC(C)C[C@H](NC(=O)c1cccc(F)c1)C(=O)N[C@H](/C=N/NC(=O)c1ccccc1)CCc1ccccc1` [TCMDC-135679], the “% Inhibition” value was found to be 8.745%. Consider `N#Cc1ccc(/C=C/C(=O)NCCCCCN2CCN(C(=O)Nc3ccc(Cl)c(C(F)(F)F)c3)CC2)cc1` [TCMDC-136098], for which the “% Inhibition” value is -6.45%. Turning to `O=S(=O)(Nc1cccc(CCN2CCC(N3CCCCC3)CC2)c1)c1ccccc1C(F)(F)F` [TCMDC-134070], the “% Inhibition” value worked out at 2.875%.

For the molecule `OCCN1CCN(Cc2ccc(-c3cccc(-c4nc5ccc(C(F)(F)F)cc5[nH]4)c3)cc2)CC1` [TCMDC-133024], the “% Inhibition” value turned out to be 24.38%.

Consider `CC(C)(C)C1CCC(C(=O)c2ccc3ccccc3c2O)CC1` (stereo not drawn) [TCMDC-137495], for which the “% Inhibition” value is 11.22%. For the molecule `Cc1ccccc1CN1CCCN(Cc2ccc(C(=O)Nc3ccc(Cl)cc3)cc2)CC1` [TCMDC-136402], the “% Inhibition” value is given as -5.846%. Turning to `O=C(COc1ccccc1Cc1ccccc1)Nc1cc(Cl)ccc1-n1cncn1` [TCMDC-125098], the “% Inhibition” value was found to be -48.08%. In the case of `O=C(CCc1cnc[nH]1)Nc1cccc(-c2ccc(-c3nc4ccccc4[nH]3)cc2)c1` [TCMDC-132155] it was 31.89%. On to `CC(Cc1ccc(NC(=O)c2ccc(CC(C)NCc3ccc(Cl)c(Cl)c3)cc2)cc1)NCCc1cccc(Cl)c1` (stereo not drawn) [TCMDC-139806], for which the “% Inhibition” value was 8.931%. In the case of `CC(C)Sc1ccc(Cl)cc1CON1C(N)=NC(N)=NC1(C)C` [TCMDC-131322] it was 57.4%; in that of `CC(=O)c1cccc2c(NC(=O)Nc3ccc4nccc(N5CCN(C)CC5)c4c3)cccc12` [TCMDC-139345], -42.22%. In the case of `FC(F)(F)c1cccc(Nc2nc(-c3ccccc3)nc3ncccc23)c1` [TCMDC-125597] it was 73.35%. In the case of `Cc1cccc(C)c1N1CCN(C2CCC(NC(=O)/C=C/c3ccccc3)CC2)CC1` (stereo not drawn) [TCMDC-132881] it was -29.57%; in that of `O=C(O)C(F)(F)F.c1ccc2[nH]c(-c3ccc(-c4ccc(CN5CCN(c6ccncc6)CC5)cc4)cc3)nc2c1` [TCMDC-133830], 15.5%.

Consider `Cc1nn(-c2ccccc2)c2sc(C(=O)N(CCCN(C)C)c3nc(-c4ccccc4)cs3)cc12` [TCMDC-125428], for which the “% Inhibition” value came out at 100.2%. Regarding `Cc1cc(=O)c(-c2ccc(OCc3ccc(OC(F)(F)F)cc3)cc2)c(C)[nH]1` [TCMDC-132123], the “% Inhibition” value is on record as 25.03%. In the case of `COc1ccc(C(=O)Nc2ccc(-c3ccc([N+](=O)[O-])cc3)cc2)cc1CCCN(C)C` [TCMDC-132090] it was 0.6115%; in that of `Cc1nn(C2CCS(=O)(=O)C2)c(C)c1C1Nc2ccccc2C(=O)N1Cc1ccc2c(c1)OCO2` (stereo not drawn) [TCMDC-125241], 62.63%. For `Oc1ccc(Cc2ccccc2)cc1CNC1CCCCC1` [TCMDC-137598], the “% Inhibition” value was determined as 6.281%. To `O=S(=O)(c1cccc(Br)c1)N1CCCCC(c2ccc(C(F)(F)F)cc2)=N1` [TCMDC-134539] belongs -27.96%; to `O=C(Nc1cccc(CN2CCN(Cc3ccc(O)cc3)CC2)c1)c1cccc(C(F)(F)F)c1` [TCMDC-141885], -19.52%; to `NCC(=O)c1cc2c(cc1N)OCCO2` [TCMDC-131879], -22.77%. To `COc1ccc(CN2CCC(CNCCc3ccccc3Cl)CC2)cc1` [TCMDC-141343] belongs 21.62%; to `Cc1cc(C(=O)N(Cc2ccc(-c3ccc(CNCCc4ccc(S(C)(=O)=O)cc4)cn3)cc2)C(C)CN(C)C)ccc1[N+](=O)[O-]` (stereo not drawn) [TCMDC-141521], 51.26%; to `O=C(Nc1ccc(Cl)cc1)Nc1cccc(-c2cccc(-c3nc4ccc(F)cc4[nH]3)c2)c1` [TCMDC-133185], -67.78%. Regarding `FC(F)(F)COc1ccc2ccccc2c1CCNCCCCNCCc1c(OCC(F)(F)F)ccc2ccccc12` [TCMDC-137317], the “% Inhibition” value is 103.9%. With `O=C(c1ccc(-c2cnc3[nH]cc(-c4ccc(C(=O)N5CCOCC5)cc4)c3c2)cc1)N1CCOCC1` [TCMDC-132781], the “% Inhibition” value is -2.017%.

Take `CCCN(CCCCCCNCCc1ccc(Cl)cc1)CCc1ccc(O)c(O)c1` [TCMDC-131274]: the “% Inhibition” value came to 104.4%.

Consider `O=C(Nc1ccc(S(=O)(=O)NCCCN2CCOCC2)cc1)c1cc(-c2ccccc2)n[nH]1` [TCMDC-125046], for which the “% Inhibition” value is given as -31.32%. To `Cc1ccc(-c2csc(C)n2)c(C)c1` [TCMDC-125751] belongs 2.132%. As for `CC(C)(C)c1ccc(NC(=O)c2ccc(CN3CCCN(Cc4cccc(O)c4)CC3)cc2)cc1` [TCMDC-136433], the “% Inhibition” value is recorded as -12.56%. To `C[C@@H](NC(=O)c1nn(-c2ccc(Cl)cc2)c(=O)c2ccccc12)C(C)(C)C` [TCMDC-124772] belongs -4.584%.

The term % Inhibition denotes the relative decrease from the control value, in per cent.
